Measurements from the supplement of paper PMC6992640.
Structures can show the parent of a compound that is named as a salt. ± gives the standard deviation of the averaged measurements.

Columns and labels:
Assay in all cases: cell viability (% of vehicle); higher = less cytotoxic
Details in all cases: 10 µM; 72 h
HCI01 = system: HCI01 (cells of a triple-negative basal-like breast cancer xenograft)
HCI03 = system: HCI03 (cells of an ER-positive luminal breast cancer xenograft)
HCI09 = system: HCI09 (cells of a triple-negative luminal androgen receptor type breast cancer xenograft)
HCI11 = system: HCI11 (cells of an ER-positive luminal breast cancer xenograft)
HCI13 = system: HCI13 (cells of an ER-positive luminal breast cancer xenograft)
HCI16 = system: HCI16 (cells of a triple-negative basal-like breast cancer xenograft)
UCD52 = system: UCD52 (cells of a triple-negative basal-like breast cancer xenograft)
WHIM2 = system: WHIM2 (cells of a triple-negative basal-like breast cancer xenograft)
WHIM30 = system: WHIM30 (cells of a triple-negative basal-like breast cancer xenograft)
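Further: PDX cells carrying CMV promoter-driven luciferase, viability read as total photon flux per second by IVIS imaging following D-luciferin, vehicle control 0.1% DMSO.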

Structure (SMILES) | cell viability (HCI01) | cell viability (HCI03) | cell viability (HCI09) | cell viability (HCI11) | cell viability (HCI13) | cell viability (HCI16) | cell viability (UCD52) | cell viability (WHIM2) | cell viability (WHIM30)
COc1ccc(C(=O)CC(=O)c2ccc(C(C)(C)C)cc2)cc1 [Avobenzone] | 74.2 ± 40 | 126 | 74.1 ± 8.4 | 83.5 | 76.7 ± 5.2 | 119 | 71 ± 1.6 | 106 ± 37 | 141 ± 12
COc1cc(C(=O)NC2CCCNC2)cc(OC)c1OC (configuration not stated) [Troxipide] | 98.8 ± 1 | 110 | 107 ± 28 | 96.3 | 57.8 ± 3.5 | 106 | 96.8 ± 7.8 | 103 ± 15 | 137 ± 11
CC1=NN(c2ccccc2)C(=O)C1 [Edaravone] | 80.8 ± 11 | 108 | 91.7 ± 13 | 100 | 99.37 ± 0.89 | 113 | 87.9 ± 16 | 83.1 ± 24 | 130 ± 10
CCC1OC(=O)C(C)C(OC2CC(C)(OC)C(O)C(C)O2)C(C)C(OC2OC(C)CC(N(C)C)C2O)C(C)(OC)CC(C)C(=O)C(C)C(O)C1(C)O (configuration not stated) [Clarithromycin] | 112 ± 5.1 | 137 | 94.7 ± 19 | 116 | 125 ± 11 | 96.6 | 95.5 ± 8.8 | 104 ± 10 | 113 ± 22
Cc1cc(C)nc(NS(=O)(=O)c2ccc(N)cc2)n1 [Sulfamethazine] | 86 ± 14 | 88.9 | 101 ± 3.9 | 89.6 | 112 ± 6.1 | 114 | 91.9 ± 5.5 | 95.7 ± 21 | 132 ± 1.9
Nc1ncnc2c1ncn2C1OC(CO)C(O)C1O (configuration not stated) [Vidarabine] | 64.8 ± 36 | 136 | 90.1 ± 5.1 | 86.9 | 106 ± 6.1 | 96.1 | 80.5 ± 2.9 | 105 ± 19 | 153 ± 7.4
COC(=O)NC(C(=O)NC(Cc1ccccc1)C(O)CN(Cc1ccc(-c2ccccn2)cc1)NC(=O)C(NC(=O)OC)C(C)(C)C)C(C)(C)C.O=S(=O)(O)O (configuration not stated) | 134 ± 8.2 | 135 | 74.8 ± 2.8 | 140 | 100 ± 5.6 | 138 | 113 ± 14 | 90 ± 6.2 | 148 ± 31
CC(=O)N(c1onc(C)c1C)S(=O)(=O)c1ccc(N)cc1 [Sulfisoxazole Acetyl] | 90.9 ± 1.4 | 116 | 90.9 ± 11 | 95.7 | 95.2 ± 3.5 | 104 | 92.77 ± 0.54 | 106 ± 3.9 | 103 ± 1.9
CC(=O)O[C@H]1C[C@@]2(C)[C@@H](C[C@@H](O)[C@H]3[C@@]4(C)CC[C@@H](O)[C@@H](C)[C@@H]4CC[C@@]32C)/C1=C(\CCC=C(C)C)C(=O)[O-].[Na+] [Fusidic Acid (sodium salt)] | 97.1 ± 30 | 116 | 112 ± 21 | 81.6 | 129 ± 2.5 | 121 | 111 ± 3.2 | 88.3 ± 15 | 149 ± 19
O=C1CN(/N=C/c2ccc(-c3ccc([N+](=O)[O-])cc3)o2)C([O-])=N1.[Na+] [Dantrolene, sodium salt] | 98.7 ± 15 | 174 | 83.5 ± 7.8 | 99.1 | 105 ± 9.9 | 110 | 92.4 ± 4.7 | 104 ± 4 | 130 ± 7.4
CN(C)C(=O)COC(=O)Cc1ccc(OC(=O)c2ccc(N=C(N)N)cc2)cc1.CS(=O)(=O)O [Camostat Mesilate] | 105 ± 24 | 133 | 85.2 ± 6.6 | 70.7 | 109 ± 5.7 | 112 | 99.8 ± 6.7 | 108 ± 5.9 | 110 ± 5.2
Nc1ccn(C2OC(CO)C(O)C2O)c(=O)n1 (configuration not stated) [Cytidine] | 101 ± 36 | 131 | 98.9 ± 9.3 | 105 | 87.1 ± 7 | 122 | 92.5 ± 19 | 108 ± 18 | 146 ± 29
Nc1nccs1 [Aminothiazole] | 147 ± 24 | 105 | 101 ± 3.2 | 117 | 98.3 ± 7.8 | 136 | 91.8 ± 5.1 | 116 ± 5.8 | 105 ± 18
CC(C[N+](C)(C)C)OC(N)=O.[Cl-] (configuration not stated) [Bethanechol chloride] | 86.3 ± 5.2 | 88 | 90.8 ± 12 | 82.5 | 104 ± 14 | 101 | 100 ± 5.9 | 105 ± 6.2 | 79.4 ± 1.9
COCCCOc1ccnc(C[S+]([O-])c2nc3ccccc3[nH]2)c1C (configuration not stated) [Rabeprazole] | 156 ± 40 | 159 | 116 ± 3.5 | 123 | 152 ± 1.6 | 161 | 128 ± 27 | 131 ± 15 | 138 ± 8.2
FC(F)(F)c1ccc(CNc2ccc(Cc3c[nH]c4ncc(Cl)cc34)cn2)cn1 [Pexidartinib (PLX3397)] | 100 ± 1.4 | 139 | 73.6 ± 3.9 | 91.3 | 96.9 ± 7.1 | 116 | 97.4 ± 16 | 96.5 ± 8.4 | 86 ± 11
CC(=O)Nc1ncc([N+](=O)[O-])s1 [Nithiamide] | 112 ± 16 | 159 | 106 ± 6.2 | 105 | 67.5 ± 5.2 | 133 | 109 ± 6.1 | 117 ± 13 | 91.3 ± 2
CC[N+](CC)(CC)CCOc1cccc(OCC[N+](CC)(CC)CC)c1OCC[N+](CC)(CC)CC.[I-].[I-].[I-] [Gallamine Triethiodide] | 107 ± 9.8 | 118 | 94.6 ± 20 | 88.1 | 107 ± 8.3 | 92.6 | 98 ± 6.3 | 118 ± 6.2 | 79.5 ± 6.1
[O-][n+]1cccc(CO)c1 [Mepiroxol] | 117 ± 13 | 119 | 105.2 ± 0.98 | 103 | 99.24 ± 0.22 | 97 | 90.9 ± 8.7 | 95.7 ± 9.9 | 139 ± 26
NC(=O)NN=Cc1ccc([N+](=O)[O-])o1 [Nitrofurazone] | 125 ± 3.8 | 149 | 38.5 ± 15 | 92.3 | 159 ± 12 | 148 | 137 ± 15 | 105 ± 7.4 | 118 ± 18
NC(N)=NS(=O)(=O)c1ccc(N)cc1 [Sulfaguanidine] | 99.8 ± 16 | 135 | 88.6 ± 12 | 86.1 | 108 ± 7.2 | 135 | 85.4 ± 6.9 | 116 ± 6.5 | 118 ± 2.4
COc1cc2c(cc1OC)CN(CCc1ccc(NC(=O)c3cccc4c(=O)c5cccc(OC)c5[nH]c34)cc1)CC2 [Elacridar] | 111.7 ± 0.54 | 71.7 | 71.7 ± 33 | 101 | 113 ± 35 | 97.7 | 63.7 ± 5.6 | 48.2 ± 22 | 89.9 ± 0.9
C[N+](C)(C)CC(O)CC(=O)[O-] [L-Carnitine inner salt] | 123 ± 44 | 119 | 99.8 ± 10 | 95.7 | 111.7 ± 1.1 | 114 | 103 ± 3.8 | 96.9 ± 13 | 103 ± 10
